# Laboratory results from PubChem BioAssay AID588351 (The Scripps Research Institute Molecular Screening Center, 2011).
# Among all 1,900 compounds or so, about 1,600 (84%) were called active.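 Rule for the calls: active = mean activation above a set limit taken from the primary screen (cut at about 8% in these data); inactive = the rest.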 The set was probably picked from earlier hits. The list is a sample of the results.
# Test: frataxin promoter-driven luciferase activation – cell-based, luminescence, HEK293 lucGAA850, triplicate, confirmation (AID 588351);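 note: 0% = DMSO wells and 100% = 10 µM SAHA wells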
# Conditions: HEK293 lucGAA850 FXN promoter luciferase reporter, 24 h; at 6 µM; stronger effect = higher value; 100% = activation by SAHA
row,SMILES,activation
1,COCCn1c(=NC(=O)c2ccccc2[N+](=O)[O-])sc2cc(S(C)(=O)=O)ccc21,23.4% (active)
2,CC1(C(=O)N/N=C/c2cc3c(cc2Br)OCO3)CC1(Br)Br (centres undefined),15.3% (active)
3,O=C(NCCCn1ccnc1)c1cc(-c2ccccc2)on1,127% (active)
4,O=C(CSc1cccc2cccnc12)N/N=C/c1cccnc1,10.9% (active)
5,COc1ccccc1C1=Nc2cccc3cccc(c23)N1,7.84% (active)
6,Cc1ccccc1Nc1c([N+](=O)[O-])ccc2nonc12,17% (active)
7,CCCCCOc1ccc(CSC2=NCCN2)cc1[N+](=O)[O-],38.6% (active)
8,COc1ccc(C2Nc3ccccc3C(=O)N2c2ccc(Cl)cc2)cc1Cn1cc([N+](=O)[O-])cn1 (centres undefined),26.8% (active)
9,CC[C@]1(C(=O)OC)[C@H]2C(=O)N(Cc3ccccc3)C(=O)[C@H]2[C@H]2CN=C(SCc3ccccc3)N21,6.5% (inactive)
10,O=C(CN(c1cc(C(F)(F)F)ccc1Cl)S(=O)(=O)c1ccccc1)NCc1cccnc1,8.52% (active)
11,CC(C)(C)c1ccc(C(=O)NCc2ccco2)cc1,44.1% (active)
12,O=c1oc2ccccc2cc1-c1csc(Nc2ccc(O)cc2)n1,44.3% (active)
13,Cc1ccc(C2Nc3cccc4cccc(c34)N2)cc1,12.4% (active)
14,C[C@@]12C(=O)N(c3cccc(Br)c3)C(=O)N1[C@H](c1ccc(Cl)cc1)[C@@H]1C(=O)N(C3CCCCC3)C(=O)[C@@H]12,5.12% (inactive)
15,CC1CCc2sc3nc(N4CCN(CCO)CC4)n4ncnc4c3c2C1 (centres undefined),21.9% (active)
16,Oc1ccccc1-c1cc(-c2ccc(Cl)cc2)n[nH]1,46.8% (active)
17,CC[C@]1(C(=O)OC)[C@H]2C(=O)N(Cc3ccccc3)C(=O)[C@H]2[C@H]2CN=C(SCc3ccc(C#N)cc3)N21,11% (active)
18,CC[C@@]12C(=O)N(c3ccccc3)C(=O)N1[C@H](c1ccc(Br)cc1)[C@@H]1C(=O)N(C(C)(C)C)C(=O)[C@@H]12,11.1% (active)
19,O=C1[C@H]2[C@@H](c3ccc(Cl)cc3)N3C(=O)N(c4cccc(F)c4)C(=O)[C@@]3(Cc3ccccc3)[C@H]2C(=O)N1C1CCCCC1,11.2% (active)
20,CCCNC(=O)c1c(Cl)cnn1-c1ccc(C)cc1,31.2% (active)

row,SMILES,activation
1,COc1ccc(-c2csc(Cc3nc(O)cs3)n2)cc1,-4.16% (inactive)
2,Cc1ccc(-n2c(C)cc(/C=C(\C#N)C(=O)NCC3CCCO3)c2C)cc1 (centres undefined),41.3% (active)
3,Cc1noc(C)c1-c1ccc2ncnc(NC(C)c3ccco3)c2c1 (centres undefined),20.1% (active)
4,CCCCNC(=O)N(O)C1N(/N=C/c2ccccc2O)C(=S)SC1(C)C (centres undefined),14.1% (active)
5,O=C(COc1ccc(Cl)cc1Cl)NCCCNC(=O)c1cnccn1,7.43% (inactive)
6,CN(C)S(=O)(=O)c1ccc2oc(SCC(=O)Nc3ccccc3F)nc2c1,44.6% (active)
7,Cc1nnc(Sc2nc3c(c(=O)[nH]c(=O)n3C)n2Cc2ccccc2)s1,5.05% (inactive)
8,Cc1cc(C)n2nc(CNS(=O)(=O)c3c(F)c(F)c(F)c(F)c3F)nc2n1,20.7% (active)
9,Cc1cc(OCc2cc(C(=O)NCc3cc(C(C)C)no3)no2)cc(C)c1Cl,30.7% (active)
10,Cc1cc(C(=O)N/N=C\C(Br)=C\c2ccccc2)c(C)o1,26.2% (active)
11,CN(C)C(=S)N=c1ssc(=S)n1Cc1ccco1,32.8% (active)
12,CC(C)CCC(C)NC(=O)c1ccc2nccnc2c1 (centres undefined),25.6% (active)
13,CCCCn1c(SCC(=O)NCCc2ccc(OC)c(OC)c2)nc2c1c(=O)n(C)c(=O)n2C,8.75% (active)
14,CN1C(=O)/C(=C\c2cc(Br)cs2)c2ccccc21,38.3% (active)
15,CCN(C[C@H]1N[C@@](CC)(C(=O)OC)[C@H]2C(=O)N(Cc3ccccc3)C(=O)[C@@H]12)S(=O)(=O)c1ccc(C(F)(F)F)cc1,10.5% (active)
16,Cc1ccc2cc(/C=N/Nc3ccc(C(=O)O)cc3)c(Cl)nc2c1,44.5% (active)
17,Cc1cc(C)nc(S/C=C/C(=O)c2ccccc2)n1,-19% (inactive)
18,CNc1nc(Nc2ccc(C)c(Cl)c2)nc(N)c1[N+](=O)[O-],71% (active)
19,O=C1[C@H]2[C@@H](c3ccc(F)cc3)N3C(=O)N(c4ccc(C(F)(F)F)cc4)C(=O)[C@@]3(Cc3ccccc3)[C@H]2C(=O)N1C1CCCCC1,16.2% (active)
20,N#CCSc1nc2ccccc2c(=O)n1-c1ccccc1,16.2% (active)

row,SMILES,activation
1,CC(C)(C)N1C(=O)[C@H]2[C@@H](c3ccc(Br)cc3)N3C(=O)N(c4cccc(Cl)c4)C(=O)[C@@]3(C)[C@H]2C1=O,6.82% (inactive)
2,O=[N+]([O-])c1ccc(C=Nc2ccc(Cl)cc2Cl)s1,17.7% (active)
3,O=C(CC1NCCc2ccccc21)Nc1cccc(Cl)c1 (centres undefined),26.7% (active)
4,CSc1nc(N)c(C#N)c(-c2ccccc2Cl)c1C#N,21.1% (active)
5,CN(C)[C@@H]1C(=O)C(C(N)=O)=C(O)[C@@]2(O)C(=O)C3=C(O)c4c(O)ccc(Cl)c4[C@@H](O)[C@H]3C[C@@H]12,15.3% (active)
6,Fc1ccc2nc(N3CCCCC3)sc2c1,27.8% (active)
7,CN(C(=O)c1cc2c(=O)n3ccccc3nc2s1)C1CCCCC1,37.7% (active)
8,CC(Sc1nc2c([nH]c3ccccc32)c(=O)n1C)c1ccccc1 (centres undefined),16.1% (active)
9,O=C(Nc1nnc(S(=O)(=O)N2CCCCCC2)s1)c1cccc(Br)c1,16.8% (active)
10,COc1ccc(-c2nnc(SCC(=O)c3cccs3)o2)c(OC)c1,26.2% (active)
11,COC(=O)[C@@]1(C)[C@H]2C(=O)N(Cc3ccccc3)C(=O)[C@H]2[C@H]2CN=C(SCC3CC3)N21,12.3% (active)
12,Cc1nc(-c2ccc(F)cc2)c(CC(=O)Nc2cc(S(=O)(=O)N3CCCCC3)ccc2C)s1,6.94% (inactive)
13,O=C1N=C(N2CCCC2)S/C1=C\c1cccc(Br)c1,20.9% (active)
14,CC1(Cc2cccc(C#N)c2)C(=O)Nc2ccc(-c3cccc(C(F)(F)F)c3)cc21 (centres undefined),10.7% (active)
15,COc1ccc2[nH]c(=O)c(CN(Cc3nnnn3CCc3ccccc3)CC3CCCO3)cc2c1 (centres undefined),5.82% (inactive)
16,COc1ccc(NC(=O)CSc2nc(SC)ns2)c(OC)c1,40.6% (active)
17,Cc1ccc(-c2nc3ccccc3[nH]c2=O)cc1,29.2% (active)
18,COc1cc(C#Cc2ccc3cc(CCCO)oc(=O)c3c2)cc(OC)c1,44.9% (active)
19,COc1ccc(-n2cc(-c3ccccc3)c3c(=S)nc[nH]c32)cc1,11% (active)
